# Results as given in ChEMBL document CHEMBL2218924, “A broad activity screen in support of a chemogenomic map for kinase signalling research and drug discovery” (Biochem J, 2013).
# Experiments:
# [1] = molecular target: Tyrosine-protein kinase SYK (Homo sapiens) (UniProt P43405); conditions: at 10 µM
# [2] = molecular target: T1, Mitogen-activated protein kinase kinase kinase 7 (Homo sapiens) (UniProt O43318); conditions: at 1 µM
# T1 sequence (whole entry): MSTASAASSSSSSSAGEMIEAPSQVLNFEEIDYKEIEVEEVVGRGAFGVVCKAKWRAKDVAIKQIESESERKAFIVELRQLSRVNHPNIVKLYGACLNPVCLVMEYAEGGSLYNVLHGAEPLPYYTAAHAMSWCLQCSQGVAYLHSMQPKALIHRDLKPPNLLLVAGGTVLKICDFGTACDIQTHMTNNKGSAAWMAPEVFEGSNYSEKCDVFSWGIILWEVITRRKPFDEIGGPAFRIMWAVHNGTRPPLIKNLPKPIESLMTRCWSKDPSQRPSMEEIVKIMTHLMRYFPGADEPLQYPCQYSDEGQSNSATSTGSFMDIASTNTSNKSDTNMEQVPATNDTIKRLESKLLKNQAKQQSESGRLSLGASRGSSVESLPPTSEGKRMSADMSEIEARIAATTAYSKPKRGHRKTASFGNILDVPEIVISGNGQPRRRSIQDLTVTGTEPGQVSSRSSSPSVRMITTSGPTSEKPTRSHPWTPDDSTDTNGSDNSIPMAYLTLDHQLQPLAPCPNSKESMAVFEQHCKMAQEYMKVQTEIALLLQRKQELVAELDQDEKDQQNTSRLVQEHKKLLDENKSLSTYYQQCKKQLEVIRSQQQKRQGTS
# [3] = molecular target: T1, Mitogen-activated protein kinase kinase kinase 7 (Homo sapiens); conditions: at 10 µM
# [4] = molecular target: T2, Serine/threonine-protein kinase TAO1 (Homo sapiens) (UniProt Q7L7X3); conditions: at 1 µM
# T2 sequence (whole entry): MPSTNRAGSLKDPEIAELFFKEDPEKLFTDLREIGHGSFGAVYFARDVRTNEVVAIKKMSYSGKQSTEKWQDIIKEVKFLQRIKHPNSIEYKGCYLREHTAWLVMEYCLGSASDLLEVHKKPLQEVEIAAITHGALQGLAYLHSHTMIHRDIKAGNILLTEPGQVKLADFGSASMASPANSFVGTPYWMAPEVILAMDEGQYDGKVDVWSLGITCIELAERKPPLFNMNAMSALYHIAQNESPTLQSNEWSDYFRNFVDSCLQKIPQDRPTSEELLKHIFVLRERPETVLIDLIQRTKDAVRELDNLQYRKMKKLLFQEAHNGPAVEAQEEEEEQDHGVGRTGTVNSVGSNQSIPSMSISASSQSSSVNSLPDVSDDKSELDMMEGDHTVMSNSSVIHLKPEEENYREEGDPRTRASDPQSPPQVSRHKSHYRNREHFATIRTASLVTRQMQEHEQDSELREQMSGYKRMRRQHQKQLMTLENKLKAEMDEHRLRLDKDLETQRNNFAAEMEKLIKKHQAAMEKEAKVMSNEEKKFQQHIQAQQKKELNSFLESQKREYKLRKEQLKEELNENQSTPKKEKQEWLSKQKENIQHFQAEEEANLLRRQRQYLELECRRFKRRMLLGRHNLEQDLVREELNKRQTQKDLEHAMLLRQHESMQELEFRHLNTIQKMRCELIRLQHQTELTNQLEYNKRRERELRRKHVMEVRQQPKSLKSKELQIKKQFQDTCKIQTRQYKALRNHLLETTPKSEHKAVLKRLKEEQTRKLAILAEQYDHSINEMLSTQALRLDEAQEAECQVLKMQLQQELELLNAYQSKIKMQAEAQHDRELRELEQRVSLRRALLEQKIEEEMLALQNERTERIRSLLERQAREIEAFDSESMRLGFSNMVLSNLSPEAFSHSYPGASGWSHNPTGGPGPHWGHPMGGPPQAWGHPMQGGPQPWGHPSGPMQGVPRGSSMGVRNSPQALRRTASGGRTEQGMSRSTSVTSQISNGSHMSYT
# [5] = molecular target: T2, Serine/threonine-protein kinase TAO1 (Homo sapiens); conditions: at 10 µM
# [6] = molecular target: T3, Serine/threonine-protein kinase TAO2 (Homo sapiens) (UniProt Q9UL54); conditions: at 1 µM
# T3 sequence (whole entry): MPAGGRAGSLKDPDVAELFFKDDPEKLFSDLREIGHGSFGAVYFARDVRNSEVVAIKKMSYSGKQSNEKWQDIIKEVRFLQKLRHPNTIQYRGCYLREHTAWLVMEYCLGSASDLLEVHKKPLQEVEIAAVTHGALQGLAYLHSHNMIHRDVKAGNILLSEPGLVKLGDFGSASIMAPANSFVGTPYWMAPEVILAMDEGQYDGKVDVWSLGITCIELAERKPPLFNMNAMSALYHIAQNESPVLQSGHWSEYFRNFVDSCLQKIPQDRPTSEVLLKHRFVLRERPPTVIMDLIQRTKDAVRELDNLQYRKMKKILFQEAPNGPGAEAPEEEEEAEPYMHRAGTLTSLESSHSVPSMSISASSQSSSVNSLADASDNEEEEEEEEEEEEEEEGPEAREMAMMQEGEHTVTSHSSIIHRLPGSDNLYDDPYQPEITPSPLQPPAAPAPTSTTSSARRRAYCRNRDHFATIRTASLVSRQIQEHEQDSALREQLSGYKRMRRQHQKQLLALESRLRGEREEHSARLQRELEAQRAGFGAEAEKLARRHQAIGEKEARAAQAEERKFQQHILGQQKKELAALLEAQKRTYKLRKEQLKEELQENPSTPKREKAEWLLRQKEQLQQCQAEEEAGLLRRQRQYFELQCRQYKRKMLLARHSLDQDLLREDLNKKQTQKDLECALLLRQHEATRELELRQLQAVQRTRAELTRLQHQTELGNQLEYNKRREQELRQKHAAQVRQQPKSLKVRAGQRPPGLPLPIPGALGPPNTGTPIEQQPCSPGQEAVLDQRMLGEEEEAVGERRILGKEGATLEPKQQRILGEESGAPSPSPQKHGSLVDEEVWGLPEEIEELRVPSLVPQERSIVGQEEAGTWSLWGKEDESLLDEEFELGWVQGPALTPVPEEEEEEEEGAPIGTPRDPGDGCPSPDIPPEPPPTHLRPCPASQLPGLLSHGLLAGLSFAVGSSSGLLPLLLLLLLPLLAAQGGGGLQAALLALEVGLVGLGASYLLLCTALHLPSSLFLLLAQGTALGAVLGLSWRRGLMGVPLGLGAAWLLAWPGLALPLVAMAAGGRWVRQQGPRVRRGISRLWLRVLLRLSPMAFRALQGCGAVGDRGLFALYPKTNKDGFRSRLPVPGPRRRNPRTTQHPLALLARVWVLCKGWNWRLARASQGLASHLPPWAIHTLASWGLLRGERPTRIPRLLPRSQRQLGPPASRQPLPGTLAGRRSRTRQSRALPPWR
# [7] = molecular target: T3, Serine/threonine-protein kinase TAO2 (Homo sapiens); conditions: at 10 µM
# [8] = molecular target: T4, Serine/threonine-protein kinase TAO3 (Homo sapiens) (UniProt Q9H2K8); conditions: at 1 µM
# T4 sequence (whole entry): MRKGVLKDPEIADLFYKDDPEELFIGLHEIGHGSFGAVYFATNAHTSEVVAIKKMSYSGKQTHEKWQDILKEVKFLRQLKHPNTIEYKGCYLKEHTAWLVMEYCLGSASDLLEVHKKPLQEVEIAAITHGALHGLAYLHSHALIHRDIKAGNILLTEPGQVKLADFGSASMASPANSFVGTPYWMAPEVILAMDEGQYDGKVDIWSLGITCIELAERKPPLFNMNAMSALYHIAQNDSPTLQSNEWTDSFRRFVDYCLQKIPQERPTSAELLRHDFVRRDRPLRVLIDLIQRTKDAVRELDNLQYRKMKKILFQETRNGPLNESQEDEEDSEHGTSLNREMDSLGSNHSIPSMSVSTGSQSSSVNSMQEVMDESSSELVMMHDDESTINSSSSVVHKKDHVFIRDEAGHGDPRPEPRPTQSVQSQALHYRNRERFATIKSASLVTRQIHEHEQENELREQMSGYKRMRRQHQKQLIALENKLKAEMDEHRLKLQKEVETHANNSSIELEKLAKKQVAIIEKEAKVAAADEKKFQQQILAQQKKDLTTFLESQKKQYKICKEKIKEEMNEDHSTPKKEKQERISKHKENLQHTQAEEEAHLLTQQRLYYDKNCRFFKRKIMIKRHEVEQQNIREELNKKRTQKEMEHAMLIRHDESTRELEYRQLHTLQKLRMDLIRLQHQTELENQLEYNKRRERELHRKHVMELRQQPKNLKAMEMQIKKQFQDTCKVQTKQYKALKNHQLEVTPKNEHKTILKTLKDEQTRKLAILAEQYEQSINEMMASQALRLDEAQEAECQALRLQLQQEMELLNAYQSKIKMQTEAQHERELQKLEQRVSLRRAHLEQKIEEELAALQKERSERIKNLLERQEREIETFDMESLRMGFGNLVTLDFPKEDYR
# [9] = molecular target: T4, Serine/threonine-protein kinase TAO3 (Homo sapiens); conditions: at 10 µM
smiles,measurement,setting,value
O=C(CCCc1ccc(-c2ccccc2F)cc1)Nc1ccc(O)cc1,residual activity,[1],79%
same,residual activity,[2],93%
same,residual activity,[3],92%
same,residual activity,[4],103%
same,residual activity,[5],95%
same,residual activity,[6],105%
same,residual activity,[7],102%
same,residual activity,[8],100%
same,residual activity,[9],94%
